Data from a collection of fitness landscapes (doi:10.1016/j.celrep.2020.107928).
Over roughly 81,000 sequences, “one-hybrid fitness for binding parS DNA” has its median near -0.17; the highest 2% begin near 0.51. The sample holds the highest values, similar sequences and a random draw of the others, so the mix is not that of the screen.

B1: Caulobacter ParB omega fusion; a variant is named by its letters at X, in order, B8GW30 (parent)
chain: MESVVVGEPGMSEGRRGLGRGLSALLGEVDAAPAQAPGEQLGGSREAPIEILQRNPDQPRRTFREEDLEDLSNSIREKGVLQPILVRPSPDTAGEYQIVAGERAWRAAQRAGLKTVPIMVRELDDLAVLEIGIIENVQRADLNVLEEALSYKVLMEKFERTQENIAQTIGKSXSHVANXMRLLXLPDEVQSYLVSGELTAXHARAIAAAADPVALAKQIIEGGLSVRETEALARKAPNLSAGKSKGGRPPRVKDTDTQALESDLSSVLGLDVSIDHRGSTGTLTITYATLEQLDDLCNRLTRGI

Variants of: B1
Assay: one-hybrid fitness for binding parS DNA (scaled: cognate 1, non-cognate 0); higher = stronger binding
Conditions: with parS DNA site
Summary of the method: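 Caulobacter ParB libraries with four specificity codons randomised were screened by bacterial one-hybrid selection in the E. coli USO strain, using a HIS3 reporter whose site lies 19 bp from the promoter. Selection ran for 48 hours at 37°C on M9 lacking histidine, with 0.1 mM IPTG and 5 mM 3-AT. Plasmids were Illumina-sequenced before and after selection, three replicate libraries were pooled, and variants with under 10 reads were dropped. Fitness is the log change in each variant's read ratio to wild type, rescaled against the cognate and non-cognate sites.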

VTEW and YCGR cannot be ordered by “one-hybrid fitness for binding parS DNA” value: no more than 0.2 for the first, no more than 0.2 for the second.

AFAS and ARMN cannot be ordered by “one-hybrid fitness for binding parS DNA” value: no more than 0.2 for the first, no more than 0.2 for the second.

Compared with VELC, RNDC is higher in “one-hybrid fitness for binding parS DNA” value: no more than 0.2 for the first, 0.617 for the second.

Going from RNNC to RNNK, the “one-hybrid fitness for binding parS DNA” value falls from 0.869 to no more than 0.2.

Going from RNNM to RNDY, the “one-hybrid fitness for binding parS DNA” value falls from 0.28 to 0.256.

RNDD and DFSG cannot be ordered by “one-hybrid fitness for binding parS DNA” value: no more than 0.2 for the first, no more than 0.2 for the second.

Compared with RKSK, RKSY is higher in “one-hybrid fitness for binding parS DNA” value: no more than 0.2 for the first, 0.366 for the second.

First: RLSG
Second: RFSG
The “one-hybrid fitness for binding parS DNA” value of the first is higher: 1.01 for the first, 0.97 for the second.

First: RMSK
Second: RKSG
The “one-hybrid fitness for binding parS DNA” value of the first is lower: no more than 0.2 for the first, 0.928 for the second.

First: RMSG
Second: RLSF
The “one-hybrid fitness for binding parS DNA” value of the first is higher: 1.02 for the first, 0.246 for the second.

RMSR and NFSG cannot be ordered by “one-hybrid fitness for binding parS DNA” value: no more than 0.2 for the first, no more than 0.2 for the second.

RLSQ and NHHN cannot be ordered by “one-hybrid fitness for binding parS DNA” value: no more than 0.2 for the first, no more than 0.2 for the second.

WADR and REQN cannot be ordered by “one-hybrid fitness for binding parS DNA” value: no more than 0.2 for the first, no more than 0.2 for the second.

AVAR and GWDC cannot be ordered by “one-hybrid fitness for binding parS DNA” value: no more than 0.2 for the first, no more than 0.2 for the second.

RDVW and SSNE cannot be ordered by “one-hybrid fitness for binding parS DNA” value: no more than 0.2 for the first, no more than 0.2 for the second.

Going from RTSY to RDSG, the “one-hybrid fitness for binding parS DNA” value falls from 0.489 to no more than 0.2.

Compared with RTSQ, RTSG is higher in “one-hybrid fitness for binding parS DNA” value: no more than 0.2 for the first, 1 for the second.

Compared with RPSG, RISG is higher in “one-hybrid fitness for binding parS DNA” value: no more than 0.2 for the first, 1.01 for the second.

Going from RESG to RSSG, the “one-hybrid fitness for binding parS DNA” value rises from 0.217 to 0.993.

First: RCSG
Second: RISY
The “one-hybrid fitness for binding parS DNA” value of the first is higher: 0.997 for the first, 0.477 for the second.

RSSK and RISK cannot be ordered by “one-hybrid fitness for binding parS DNA” value: no more than 0.2 for the first, no more than 0.2 for the second.

EQLF and KYRN cannot be ordered by “one-hybrid fitness for binding parS DNA” value: no more than 0.2 for the first, no more than 0.2 for the second.

QKYR and DTLV cannot be ordered by “one-hybrid fitness for binding parS DNA” value: no more than 0.2 for the first, no more than 0.2 for the second.

PHRR and DRAS cannot be ordered by “one-hybrid fitness for binding parS DNA” value: no more than 0.2 for the first, no more than 0.2 for the second.

GTSE and LHRT cannot be ordered by “one-hybrid fitness for binding parS DNA” value: no more than 0.2 for the first, no more than 0.2 for the second.

Going from RRRN to RCDN, the “one-hybrid fitness for binding parS DNA” value falls from 0.788 to 0.376.

Going from RCYN to RRYN, the “one-hybrid fitness for binding parS DNA” value rises from 0.545 to 0.557.

Going from RCRN to RPYN, the “one-hybrid fitness for binding parS DNA” value falls from 0.387 to no more than 0.2.

KAEG and AMIC cannot be ordered by “one-hybrid fitness for binding parS DNA” value: no more than 0.2 for the first, no more than 0.2 for the second.

First: EFAA
Second: RSAA
The “one-hybrid fitness for binding parS DNA” value of the first is lower: no more than 0.2 for the first, 0.554 for the second.

First: RFAA
Second: RCAA
The “one-hybrid fitness for binding parS DNA” value of the first is lower: 0.559 for the first, 0.596 for the second.

First: RFFA
Second: RPAA
The “one-hybrid fitness for binding parS DNA” value of the first is higher: 0.492 for the first, no more than 0.2 for the second.

First: RWAA
Second: RDAA
The “one-hybrid fitness for binding parS DNA” value of the first is higher: 0.378 for the first, no more than 0.2 for the second.

Compared with RGAA, QVSF is lower in “one-hybrid fitness for binding parS DNA” value: 0.32 for the first, no more than 0.2 for the second.

LAKQ and WWDC cannot be ordered by “one-hybrid fitness for binding parS DNA” value: no more than 0.2 for the first, no more than 0.2 for the second.

First: RWHK
Second: RQFT
The “one-hybrid fitness for binding parS DNA” value of the first is lower: no more than 0.2 for the first, 0.759 for the second.

RQAD and RQFR cannot be ordered by “one-hybrid fitness for binding parS DNA” value: no more than 0.2 for the first, no more than 0.2 for the second.

Going from RQAT to RQAN, the “one-hybrid fitness for binding parS DNA” value falls from 0.884 to 0.419.

RQFQ and MIFS cannot be ordered by “one-hybrid fitness for binding parS DNA” value: no more than 0.2 for the first, no more than 0.2 for the second.

SNTE and YHPR cannot be ordered by “one-hybrid fitness for binding parS DNA” value: no more than 0.2 for the first, no more than 0.2 for the second.

RCGL and LEEV cannot be ordered by “one-hybrid fitness for binding parS DNA” value: no more than 0.2 for the first, no more than 0.2 for the second.

SVPL and GMVS cannot be ordered by “one-hybrid fitness for binding parS DNA” value: no more than 0.2 for the first, no more than 0.2 for the second.
